In PubChem BioAssay (EPA / NIEHS):
Results filed as inconclusive are left out. The source made the active and inactive calls. The calls were made as follows, unless noted: active = hit-call score of the fitted dose curve at least 0.9, where 1 is the maximum; inactive = score below 0.9.

Experiment: CCTE_Mundy_HCI_hN2_NOG_NeuriteLength: CCTE's Neurite Outgrowth Assay in human hN2 cells for Neurite Length, Mundy Lab (AID 2284220; active = hit-call score of the fitted dose curve at least 0.9, where 1 is the maximum)
Summary of the method: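 Read-out is neurite length from high-content imaging of βIII-tubulin/Alexa Fluor-488-labelled neurons, referenced to DMSO controls.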

outcome, inactive:
O=C1CCC(N2C(=O)c3ccccc3C2=O)C(=O)N1 (stereo not drawn)
NC(=O)NO
Cn1c(=O)c2c(ncn2C)n(C)c1=O

Experiment: CCTE_Mundy_HCI_Cortical_Synap_Neur_Matur_NeuriteCount: CCTE's Synaptogenesis and Neurite Maturation Assay in rat cortical cells for Neurite Count, Mundy Lab (AID 2284222);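 also: exposure from day 7 to day 12 in vitro with readout at day 12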
Summary of the method: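 Rat cortical neurons, 96-well; AraC DIV 5; chemical + media change DIV 7; end DIV 12. Fix PFA/Hoechst, anti-MAP2 + anti-synaptophysin IF. HCI neurite count vs DMSO baseline.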

outcome, inactive:
O=C1CCC(N2C(=O)c3ccccc3C2=O)C(=O)N1 (stereo not drawn)
O=P(OC(CCl)CCl)(OC(CCl)CCl)OC(CCl)CCl
CC[C@H]1OC(=O)[C@H](C)[C@@H](O[C@H]2C[C@@](C)(OC)[C@@H](O)[C@H](C)O2)[C@H](C)[C@@H](O[C@@H]2O[C@H](C)C[C@H](N(C)C)[C@H]2O)[C@](C)(O)C[C@@H](C)C(=O)[C@H](C)[C@@H](O)[C@]1(C)O
NC(=O)NO
Cn1c(=O)c2c(ncn2C)n(C)c1=O

Experiment: CCTE_Mundy_HCI_Cortical_Synap_Neur_Matur_CellBodySpotCount: CCTE's Synaptogenesis and Neurite Maturation Assay in rat cortical cells for Cell Body Spot Count, Mundy Lab (AID 2284223)
Procedure: CCTE_Mundy_HCI_Cortical_Synap&Neurite_Matur is a multiplexed, cell-based-readout assay that uses rat primary cortical cells with measurements taken at 288.33 hours after chemical dosing in a microplate: 96-well plate.CCTE_Mundy_HCI_Cortical_Synap_Neur_Matur_CellBodySpotCount is one of eight components of the CCTE_Mundy_HCI_Cortical_Synap&Neurite_Matur assay. It measures synaptogenesis and neurite maturation related to number of cell body-associated synapses (synaptophysin puncta) per neuron using High Content Imaging of fluorescently labelled markers.[…] Using a type of morphology reporter, loss -of-signal activity can be used to understand developmental effects.
Cells are plated onto 96 well plates and allowed 2 hr for attachment to the substrate. At days in vitro (DIV) 5, Cytosine Arabinoside (AraC) is added to arrest glial cell growth. Chemicals are dosed and a media change is performed at DIV 7 of differentiation and is continued through DIV 12 when the experiment is terminated. Cells are fixed with […] and Hoechst Dye. Cells are stained using Millipore Mouse anti-MAP2MAB3418 (1:800) and Millipore Rabbit anti-Synaptophysinsc-1750 (1:250) primary antibodies and Alexa Fluor-488 goat anti-mouse and AlexaFluor-546 goat anti-rabbit secondary antibodies to label neuronal cell nuclei, synapses and neurites. A Cellomics ArrayScan VTi HCS Reader is used for automated image acquisition and analysis of neurite outgrowth.

outcome, inactive:
O=C1CCC(N2C(=O)c3ccccc3C2=O)C(=O)N1 (stereo not drawn)
O=P(OC(CCl)CCl)(OC(CCl)CCl)OC(CCl)CCl
CC[C@H]1OC(=O)[C@H](C)[C@@H](O[C@H]2C[C@@](C)(OC)[C@@H](O)[C@H](C)O2)[C@H](C)[C@@H](O[C@@H]2O[C@H](C)C[C@H](N(C)C)[C@H]2O)[C@](C)(O)C[C@@H](C)C(=O)[C@H](C)[C@@H](O)[C@]1(C)O
NC(=O)NO
Cn1c(=O)c2c(ncn2C)n(C)c1=O
